# Shown are actives, neighbours in structure and some others; about 6.6% of the full set was active somewhere.
# MCF10A rereplic: A quantitative high throughput screen for small molecules that induce DNA re-replication in MCF 10a normal breast cells | hit rate 2.9% among 350,000 | Potency, µM (series often up to 46.1 µM), actives largely listed as activators | MCF 10A DNA re-replication, Hoechst nuclear intensity, 48 h; note: nearly all actives have a fitted effect of over 50% in size
# RGS4 inhibitor: Inhibitors of Regulator of G Protein Signaling (RGS) 4: qHTS. AID 504845, 2011. Transcreener GDP fluorescence polarization, RGS4-accelerated GTP hydrolysis. Potency, µM (highest dose often 114 µM), actives largely listed as inhibitors. Regulator of G-protein signaling 4 (Homo sapiens), P49798. hit rate 0.039% among 390,000; note: nearly all actives have a fitted effect of over 75% in size
#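 MLSMR compounds (23 nl, pin-transferred) preincubated 10 min at room temperature with a 500nM (2x) first reagent, then RGS4 at 900nM (2x) plus Transcreener GDP mix added; fluorescence polarization (620/688 nm) read before and after 90 min at 30 °C.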
# PTAP TSG101 blk: qHTS Assay for Iinhibitors of HIV-1 Budding by Blocking the Interaction of PTAP/TSG101; Potency, µM (highest dose often 115 µM), hits mostly inhibitors; Fluorescence polarization, FITC-PTAP peptide / Tsg101 binding; Tumor susceptibility gene 101 protein (Homo sapiens), Q99816; AID 493005, 2010; 340,000 tested, under 10 active; active = well fitted inhibition curve with a large enough effect in the main read-out, with a control signal flat, not every such curve was filed as active; inconclusive = small, poorly fitted or top-dose-only effect, or effect the other way, or a change in a side signal; inactive = no such curve, though single readings can be large or run the other way
# Target sequence (Q99816 whole entry, looked up): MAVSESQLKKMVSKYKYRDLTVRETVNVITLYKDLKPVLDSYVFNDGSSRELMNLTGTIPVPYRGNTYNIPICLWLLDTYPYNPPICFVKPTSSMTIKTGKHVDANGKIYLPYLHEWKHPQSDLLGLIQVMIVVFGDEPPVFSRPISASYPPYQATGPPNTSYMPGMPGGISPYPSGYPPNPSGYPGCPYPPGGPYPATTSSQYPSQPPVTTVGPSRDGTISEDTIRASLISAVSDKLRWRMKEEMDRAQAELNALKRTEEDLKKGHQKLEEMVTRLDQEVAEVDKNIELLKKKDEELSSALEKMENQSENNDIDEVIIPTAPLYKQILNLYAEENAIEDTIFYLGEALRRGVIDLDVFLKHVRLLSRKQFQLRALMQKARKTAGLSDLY
#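 Fluorescence anisotropy tracks displacement of a FITC-tagged PTAP peptide (50 nM) from the Tsg101 binding domain (10 uM), following a 20 min room-temperature incubation at pH 7.5.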
# SW480 rerep: A quantitative high throughput screen for small molecules that induce DNA re-replication in SW480 colon adenocarcinoma cells; SW480 DNA re-replication, Hoechst DNA content imaging, 48 h; Potency, µM (series often up to 46.1 µM), actives largely listed as activators; hit rate 1.8% among 340,000; note: nearly all actives have a fitted effect of over 55% in size
#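 Cells (250 per well) received 23 nL compound or DMSO by pin tool and were kept 48 hr at 37 C, 5% CO2. Nuclei were then stained with Hoechst for 40 min and scanned for DNA content.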
# KB-V1 MDR tox: qHTS assay for MDR1-selective chemotherapeutics: Primary screen using the drug-selected MDR subline cells KB-V1. KB-V1 MDR cells viability, CellTiter-Glo, 72 h. AID 1347076, 2019. Potency, µM (titrated, usually from 46.1 µM), actives largely listed as cytotoxic. hit rate 3.4% among 400,000; note: nearly all actives have a fitted effect of over 60% in size
#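 Compound-treated KB-V1 multidrug-resistant cells, 72 h, 37 degrees C; viability by CellTiter-Glo. Fitted qHTS curves give the values.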
# KB-3-1 cytotox: qHTS assay for MDR1-selective chemotherapeutics: Primary screen using the parental adenocarcinoma cell KB-3-1; KB-3-1 viability, CellTiter-Glo ATP luminescence, 72 h; Potency, µM (series often up to 46.1 µM), usual class: cytotoxic; hit rate 1.4% among 400,000; AID 1347075, 2019; note: nearly all actives have a fitted effect of over 60% in size
#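 Parental KB-3-1 viability, qHTS format: 72 h compound exposure, 37 °C; CellTiter-Glo; media-only wells and DMSO plates as controls; concentration-effect fits on corrected data.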
# Numbers stand for hits; i = inactive; ? = inconclusive; nt = not tested or not shown; [ ] = remark or other dose. Unless noted, calls come from the whole dose curve; as a rule, active = well fitted curve in the direction sought with a large enough effect; inconclusive = small, poorly fitted or top-dose-only effect, or another doubt; inactive = no such curve, though single readings can be large; an effect the other way counts as inactive or inconclusive.
SMILES,MCF10A rereplic,RGS4 inhibitor,PTAP TSG101 blk,SW480 rerep,KB-V1 MDR tox,KB-3-1 cytotox
COc1cc(/C=C/c2ccc3cccc(O)c3n2)ccc1O,12µM,i,i,i,i,?
Cn1c(Cc2ccccc2)nnc1SCC(=O)Nc1ccccc1,i,i,i,i,i,i
O=c1[nH]c(CN2CCN(c3ccc(O)cc3)CC2)nc2scc(-c3ccc(Cl)cc3)c12,?,i,i,3.7µM,i,?
Cc1ccc(S(=O)(=O)N2CCOCC2)cc1C(=O)NCCN1C(=O)S/C(=C\c2ccccc2Cl)C1=O,i,i,i,i,?,?
O=C(NCC1CCCO1)c1cc2ccccc2cc1O (configuration not stated),i,i,i,i,i,i
CC1CCCCN1C(=O)c1cccc(NC2=C(Cl)C(=O)N(Cc3ccccc3)C2=O)c1 (configuration not stated),23µM,i,i,?,?,?
Cc1ccn2c(Nc3c(C)cccc3C)c(-c3ccc(Cl)s3)nc2c1,nt,i,nt,nt,i,i
O=C(c1ccc(Cl)c(S(=O)(=O)N2CCCC2)c1)N1CCN(c2ccccc2)CC1,i,?,i,i,?,i
O=C(Nc1cccc2ccccc12)c1ccc([N+](=O)[O-])o1,5.8µM,i,i,?,?,?
CCn1nc(C)c(NC(=O)c2cnn3c(C(F)F)cc(-c4ccccc4)nc23)c1C,i,i,i,i,i,?
CCC1CN(C(=O)Nc2cccc3c2CCCC3)c2cc(C)ccc2O1 (configuration not stated),nt,i,nt,nt,nt,nt
Cc1ccc(CNC(=O)CN2C(=O)CCn3nc(-c4ccccc4)cc32)cc1,nt,i,nt,nt,i,i
N#C/C(=C\c1cccc(NC(=O)c2ccccc2Cl)c1)C(=O)NCCc1ccccc1,?,i,i,18µM,i,?
N#Cc1ccc(CN2CCN(C(=O)c3ccccc3)CC2)c(Cl)c1,i,i,i,i,20.6µM,i
Cn1cc(/C=C/c2cc[n+](C)cc2)c2cc(F)ccc21,?,i,?,?,i,i
Cc1occc1C(=O)Nc1ccc(OCc2ccccc2)cc1,i,i,i,i,16µM,i
COC(=O)c1cc(C)[nH]c2c(C)cc3nc4ccccc4c3c12,21µM,i,i,?,?,i
COCCn1c(=N)c(C(=O)NCCc2ccccc2)cc2c(=O)n3cccc(C)c3nc21,?,i,i,1.8µM,i,i
Cc1onc(-c2ccccc2)c1C(=O)N/N=C(\N)COc1ccc(Cl)cc1,i,i,i,i,14.6µM,?
CCCC(C(=O)Nc1ccc(C)c(S(=O)(=O)N2CCOCC2)c1)c1ccccc1 (configuration not stated),i,i,i,i,?,i
Cc1nc2ccccc2c(=O)n1-c1ccc(NC(=O)c2ccccc2[N+](=O)[O-])cc1,nt,i,nt,nt,i,i
CC(=O)Nc1ccc(C(=O)Nc2cccc(S(=O)(=O)N(C)c3ccccc3)c2)cc1,i,i,i,i,i,i
CC(=O)N1CCc2c(sc3c2c(=O)n(-c2ccccc2Cl)c(=O)n3C)C1,nt,i,nt,nt,i,i
COc1ccc(NC(=O)C(=O)NCCC2CCCCN2S(=O)(=O)c2cccs2)cc1 (configuration not stated),2.1µM,i,i,4.5µM,1.8µM,2.6µM
COc1ccc2c(c1)c1ncn(CCN3CCCCC3)c(=O)c1n2C,i,i,i,i,i,i
CCOc1ccccc1N(CC(=O)NC(C)(C)C)C(=O)Cn1nnc(-c2ccc(C)o2)n1,i,i,i,i,2.91µM,i
Cc1ccc2c(CC(=O)N3CCN(c4cccc(Cl)c4)CC3)coc2c1,nt,i,nt,nt,i,i
CN(c1cccc(NC(=O)CN(c2ccc(C34CC5CC(CC(C5)C3)C4)cc2)S(C)(=O)=O)c1)S(C)(=O)=O,i,i,i,i,18.4µM,?
CCn1nc(NC(=O)c2cccnc2)c2cc3cccc(C)c3nc21,7.1µM,i,i,?,i,i
O=C(Nc1nnc(-c2ccncc2)o1)c1ccc2ccccc2c1,i,i,i,?,i,?

# Compound activity from PubChem BioAssay.
